Assay results reported in PubChem BioAssay (NCI).
The panel holds about 83,000 compounds, 20% with a hit somewhere; the sample as a whole holds those more often.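 Cells were grown in 96-well plates and exposed to the test compound at a single concentration for 48 hours; results are reported as percent growth, with values below 10 considered active.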 A number with no mark means an inactive call. The source made the active and inactive calls.

Experiments:
Assay in all cases: NCI-60 one-dose screen, 48 h (100 = growth as untreated, 0 = no growth, -100 = all killed)
Details in all cases: 10 µM unless noted
NCI-H23 lung = system: NCI-H23 lung
NCI-H226 lung = system: NCI-H226 lung
NCI-H322M lung = system: NCI-H322M lung
HOP-62 NSCLC = system: HOP-62 NSCLC
NCI-H460 lung = system: NCI-H460 lung
NCI-H522 lung = system: NCI-H522 lung
A549/ATCC NSCLC = system: A549/ATCC NSCLC
786-0 renal = system: 786-0 renal
COLO 205 colon = system: COLO 205 colon
DU-145 prostate = system: DU-145 prostate
K-562 leukemia = system: K-562 leukemia
MALME-3M melanoma = system: MALME-3M melanoma
MDA-MB-231 breast = system: MDA-MB-231 breast
RXF 393 renal = system: RXF 393 renal
SF-268 CNS = system: SF-268 CNS
SF-295 CNS = system: SF-295 CNS
SF-539 CNS = system: SF-539 CNS
UACC-257 melanoma = system: UACC-257 melanoma
M14 melanoma = system: M14 melanoma

| Structure (SMILES) | growth (NCI-H23 lung) [%] | growth (NCI-H226 lung) [%] | growth (NCI-H322M lung) [%] | growth (HOP-62 NSCLC) [%] | growth (NCI-H460 lung) | growth (NCI-H522 lung) | growth (A549/ATCC NSCLC) [%] | growth (786-0 renal) | growth (COLO 205 colon) | growth (DU-145 prostate) [%] | growth (K-562 leukemia) | growth (MALME-3M melanoma) | growth (MDA-MB-231 breast) | growth (RXF 393 renal) [%] | growth (SF-268 CNS) [%] | growth (SF-295 CNS) | growth (SF-539 CNS) [%] | growth (UACC-257 melanoma) | growth (M14 melanoma) |
| --- | --- | --- | --- | --- | --- | --- | --- | --- | --- | --- | --- | --- | --- | --- | --- | --- | --- | --- | --- |
| CCOC(=O)c1cc(N)nc2ccccc12 | 99.2 | 102 | 156 | 94.7 | 96.3% | 101% | 122 | 102% | 112% | 104 | 91.1% | 139% | 107% | 109 | 91.1 | 100% | 97.8 | 115% | 108% |
| CC(NC(=O)c1ccccc1)C(=O)Nc1ccccc1 (configuration not stated) | 105 | 104 | 127 | 103 | 118% | 99.6% | 96.3 | 105% | 106% | 118 | 91.4% | 145% | 115% | 118 | 108 | 125% | 97.2 | 103% | 103% |
| CN1C(=O)C(C2=NNC(c3ccccc3C(=O)O)C2)C(=O)N(C)C1=O (configuration not stated) | 106 | 99.8 | 87.8 | 98.3 | 106% | 83.7% | 98.6 | 101% | 108% | 113 | 94.1% | 111% | 109% | 106 | 98.8 | 101% | 108 | 97.1% | 103% |
| CN1CCC2(CC1)N=C(SCC(=O)Nc1cnc3ccccc3c1)C(c1ccc(Br)cc1)=N2 | 63.5 | 57.6 | 50.8 | 38.9 | 3.34% (active) | -17.5% (active) | 24.2 | -81.7% (active) | -76.2% (active) | 21.8 | -61.5% (active) | -75.5% (active) | -40.5% (active) | 24.3 | 35.9 | 28% | 51.6 | -61.2% (active) | -83.8% (active) |
| Clc1ccc(C2=NN[C@H](c3cn(-c4ccccc4)nc3-c3ccccc3)C2)cc1 | 52 | 55 | 72.5 | 16.1 | 45.5% | 76.3% | 46.5 | 83.7% | 70.1% | 55.3 | 61.6% | 64.3% | 64.4% | 42.6 | 74.6 | -20.8% (active) | 67 | 66.3% | 71.1% |
| COc1cc(NCC(O)CN(CC(C)C)CC(C)C)c2ncccc2c1 (configuration not stated) | 82 | 74.9 | 95.6 | 84.8 | 95.4% | 55.9% | 91.6 | 85% | 81% | 113 | 59.6% | 89.6% | 85.5% | 51.5 | 98.5 | 91.9% | 102 | 77.2% | 87.7% |
| Cc1ccc([C@H]2c3[nH]c4ccccc4c3C[C@H]3C(=O)N(CCCCCCC(=O)NO)CC(=O)N23)cc1 | 63.8 | 94.2 | 55.6 | 52.9 | 48.7% | 24.2% | 85.6 | 82.1% | 47.3% | 60.5 | 20.2% | 19.5% | 44.4% | 51.5 | 68.6 | 67.4% | 52.6 | 50.5% | 43.6% |
| CS(=O)(=O)c1ccc(Cl)c([N+](=O)[O-])c1 | 103 | 107 | 149 | 105 | 86.9% | 95.8% | 119 | 98.3% | 111% | 33.9 | 1.69% (active) | 132% | 109% | 113 | 81.5 | 102% | 102 | 116% | 108% |
